GC-A act = GC-A stimulated cGMP production enhancers – HEK293 GC-A cells, cGMP TR-FRET, EC30 ANP, primary screen; 0% at EC30 ANP, 100% saturating ANP; activation, % at 10 µM; hit rate 0.14% among 370,000; AID 1671463, 2021; in the data active = activation above about 40%
GC-B act = human GC-B receptor activators, primary screen, HEK293 GC-B cells, cGMP TR-FRET, EC30 CNP. AID 1920062, 2024. 0% at EC30 CNP, 100% saturating CNP. hit rate 0.11% among 370,000. activation, % at 10 µM. Atrial natriuretic peptide receptor 2 (Homo sapiens), P20594;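 active = activation at 10 µM reaching about 35% in either raw or pattern-adjusted values, limit read from the data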
Target sequence (P20594 whole entry, looked up): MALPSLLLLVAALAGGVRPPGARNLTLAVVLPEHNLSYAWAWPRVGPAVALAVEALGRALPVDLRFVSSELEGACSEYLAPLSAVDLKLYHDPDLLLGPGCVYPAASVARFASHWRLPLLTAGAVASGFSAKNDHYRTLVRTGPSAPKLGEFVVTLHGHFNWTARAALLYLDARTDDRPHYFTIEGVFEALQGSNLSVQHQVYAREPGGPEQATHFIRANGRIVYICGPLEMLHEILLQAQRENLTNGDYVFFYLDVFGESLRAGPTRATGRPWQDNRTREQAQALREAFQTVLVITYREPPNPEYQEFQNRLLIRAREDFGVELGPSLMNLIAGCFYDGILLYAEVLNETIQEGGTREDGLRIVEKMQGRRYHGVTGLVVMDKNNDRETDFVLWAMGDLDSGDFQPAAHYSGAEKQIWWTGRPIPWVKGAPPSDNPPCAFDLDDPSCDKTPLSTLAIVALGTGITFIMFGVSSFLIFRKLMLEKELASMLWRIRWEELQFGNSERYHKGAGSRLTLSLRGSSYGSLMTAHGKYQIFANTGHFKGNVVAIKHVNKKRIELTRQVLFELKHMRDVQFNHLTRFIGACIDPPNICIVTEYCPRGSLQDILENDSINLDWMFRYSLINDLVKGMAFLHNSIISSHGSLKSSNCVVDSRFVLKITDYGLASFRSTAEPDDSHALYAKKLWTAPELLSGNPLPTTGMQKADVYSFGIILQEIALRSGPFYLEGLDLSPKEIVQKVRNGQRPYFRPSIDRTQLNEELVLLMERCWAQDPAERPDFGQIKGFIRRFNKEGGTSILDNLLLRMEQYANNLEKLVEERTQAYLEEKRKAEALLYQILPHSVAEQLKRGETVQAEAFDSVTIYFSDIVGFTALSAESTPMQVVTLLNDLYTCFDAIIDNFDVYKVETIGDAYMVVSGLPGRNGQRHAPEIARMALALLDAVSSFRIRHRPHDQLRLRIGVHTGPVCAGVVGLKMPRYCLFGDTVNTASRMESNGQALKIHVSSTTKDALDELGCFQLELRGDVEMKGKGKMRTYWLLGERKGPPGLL
KLK7 zymogen act = proKLK7 zymogen activators, primary screen, biochemical, fluorescence intensity | activation, % at 7 µM | hit rate 0.9% among 370,000 | purified proKLK7, EDANS-DABCYL substrate fluorescence; 100% is mature enzyme control, 0% vehicle;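 active = activation above the mean of all tested compounds plus 3 SD, computed per campaign excluding outliers beyond control limits, cut at about 13% in these data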
HIF act = HIF pathway transcriptional activators, primary screen, cell-based, U2OS HRE-luciferase, luminescence. U2OS HRE-luciferase reporter; normalized: DMSO 0%, desferrioxamine 100%. activation, % at 7.5 µM (by protocol). hit rate 0.32% among 300,000. AID 1910, 2009;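 active = mean activation of at least 10% of the iron chelator positive control signal, with at least half of replicates also reaching 10%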
Numbers without * were called inactive. Compounds with a hit are over-represented: about 1.3% of the library has one in this group of screens.

Screening Cc1nn(C)cc1S(=O)(=O)NCc1ccc2c(c1)OCO2 returned GC-A act 2, GC-B act -2, KLK7 zymogen act 0 and HIF act 263*.
For COC(=O)COc1ccc2c(c1)O/C(=C\c1ccco1)C2=O the results were GC-A act 7, GC-B act -5, KLK7 zymogen act 7 and HIF act 1.
`CC(C)CN(CCNC(=O)c1cn(C)c2ccc(S(=O)(=O)N3CCCC3)cc2c1=O)CC(C)C` gave GC-A act 3, GC-B act 1, KLK7 zymogen act 0 and HIF act 184*.
CCOC(=O)C1CCN(C(=O)C(C)(C)NC(=O)Nc2ccc(N(C)C)cc2)CC1 was read as GC-A act -5 and GC-B act -5.
CC1(c2nnnn2-c2ccc3c(c2)OCCO3)CSCC(=O)N1CCc1c[nH]c2ccccc12 (stereo not given) was read as GC-A act -6, GC-B act -3 and KLK7 zymogen act 0.
Screening COc1cc(C(=O)Oc2ccccc2/C=N/NC(=O)c2ccc(C)cc2)cc(OC)c1OC returned GC-A act -3, GC-B act -2, KLK7 zymogen act 0 and HIF act 9.6*.
`COC(=O)CN1C(=O)[C@H]2[C@@H](c3ccc(C)o3)N3C(=O)CN(CC4CC4)C(=O)[C@@]3(Cc3ccccc3)[C@H]2C1=O` gave GC-A act 5, GC-B act 9, KLK7 zymogen act 0 and HIF act 287*.
CN(CCO)c1ccc2c(c1)Oc1ccccc1CN(Cc1cn(Cc3ccccc3C(F)(F)F)nn1)S2(=O)=O was read as GC-A act 0, GC-B act -1 and KLK7 zymogen act 0.
Cc1ccccc1CN[C@@H]1CC[C@@]23CCCN2C(=O)CCC[C@H]3C1 was read as GC-A act -2 and GC-B act 0.
`CC(=O)c1ccc(N2C(=NC(=O)COc3ccccc3)SC3CS(=O)(=O)CC32)cc1` (stereo not given) gave GC-A act -1, GC-B act 0, KLK7 zymogen act 0 and HIF act 473*.
`COCc1nnc(NC(=O)c2cc(Cl)ccc2OC)s1` gave GC-A act 2, GC-B act 3, KLK7 zymogen act 0 and HIF act 877*.
`O=C(Nc1ccc(C(O)(C(F)(F)F)C(F)(F)F)cc1)c1c(F)cccc1F` gave GC-A act -3 and GC-B act -7.
Cc1cccc(C2=NN(c3ccc(Br)cc3)[C@@H](C(=O)N3CCOC3=O)[C@@H]2C)c1 was read as GC-A act -1, GC-B act 1 and KLK7 zymogen act -13.
`C=CCN1C(=O)[C@H](CC(=O)N2CCN(C(=O)C3CC3)CC2)[C@@]2(C(=O)OCC)CCCC=C12` gave GC-A act -2, GC-B act -2 and KLK7 zymogen act 0.
For CC(C)(C)C(=O)Cn1ncc(Cl)c(Cl)c1=O the results were GC-A act 42*, GC-B act -8, KLK7 zymogen act 1 and HIF act 1.
For Cc1cnc(NC(=O)C2CC(=O)N(c3ccc4c(c3)OCCO4)C2)s1 (stereo not given) the results were GC-A act 1, GC-B act -2 and KLK7 zymogen act -1.
Screening Cn1c(SC2CCCC2)nnc1-c1ccco1 returned GC-A act 7, GC-B act 0 and KLK7 zymogen act -1.
CCCN(CCC)C(C)C(=O)NCC1(c2ccccc2)CCCC1 (stereo not given) was read as GC-A act -9, GC-B act -5, KLK7 zymogen act 1 and HIF act 719*.
Screening Cc1ccc(-n2nc3c(=S)[nH]nc(C)c3c2C)cc1 returned GC-A act 41*, GC-B act 17, KLK7 zymogen act 0 and HIF act 0.
COC(=O)CN1CCN(C(=O)c2csc(N3CCOCC3)n2)CC1 was read as GC-A act -3, GC-B act -3 and KLK7 zymogen act 0.
CCCC(=O)NC(c1ccccc1Cl)c1ccc2cccnc2c1O (stereo not given) was read as GC-A act -5, GC-B act -2, KLK7 zymogen act 0 and HIF act 71*.
COC(=O)C1=CN(Cc2ccc(OC)c(OC)c2)C=C(C(=O)OC)C1c1cccc(OC)c1OC was read as GC-A act -2, GC-B act -1, KLK7 zymogen act -16 and HIF act 0.
`O=C(N/N=C/c1c(O)ccc2ccccc12)c1cccnc1` gave GC-A act -3, GC-B act 0, KLK7 zymogen act -7 and HIF act 83*.
Screening Cc1cc(NC(=O)COC(=O)COc2ccc(C(=O)c3ccccc3)cc2)no1 returned GC-A act 64*, GC-B act -1, KLK7 zymogen act 0 and HIF act 0.
Screening CCC[C@H]1[C@@H](OC(=O)N2CCCC2)CC[C@@]23CCCN2C(=O)CCC[C@@H]13 returned GC-A act -3 and GC-B act -11.
O=C(N/N=C\c1c(O)ccc2ccccc12)c1cncc(Br)c1 was read as GC-A act -8, GC-B act -13, KLK7 zymogen act -10 and HIF act 26*.
`CCN1CCN(C(=O)c2cnn3c(C(F)F)cc(-c4ccc(C)cc4)nc23)CC1` gave GC-A act 3, GC-B act 9, KLK7 zymogen act 13* and HIF act 0.
Screening O=C(Nc1ccc(F)cc1)OCc1cn(Cc2ccc(C(F)(F)F)cc2)nn1 returned GC-A act 0, GC-B act 7 and KLK7 zymogen act 0.
Screening COc1ccc(NC(=O)c2cc(-c3cc(F)ccc3OC(C)C)n[nH]2)c(C)c1 returned GC-A act 56*, GC-B act 61* and KLK7 zymogen act 0.
Cc1ccc2nc(-c3ccc(Cl)cc3)c(Cc3cccc(F)c3)n2c1 was read as GC-A act 27, GC-B act 36* and KLK7 zymogen act -3.
For Cc1csc(SCC(=O)N(C)C2CCS(=O)(=O)C2)n1 (stereo not given) the results were GC-A act 5, GC-B act 90* and KLK7 zymogen act 0.
`CC(C)NC(=O)[C@]1(C#N)CC(=O)N(C)[C@@H]1c1ccccc1` gave GC-A act 1, GC-B act -2 and KLK7 zymogen act 0.
`CC(=O)Nc1nc2c(C)c(Cl)ccc2s1` gave GC-A act 49*, GC-B act -3, KLK7 zymogen act 0 and HIF act 1.
`CN(Cc1ccccc1)Cc1c(O)ccc2ccccc12` gave GC-A act 0, GC-B act -2, KLK7 zymogen act -1 and HIF act 0.

Assay outcomes deposited in PubChem by several laboratories.
